Laboratory results taken from PubChem BioAssay.
A number with no mark means an inactive call. Activity calls are given as the source filed them.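 Rule for the calls: active = luciferase signal above three times the same-plate solvent-only control wells; inactive = the rest.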

Biological target: Mitogen-activated protein kinase 7 (Homo sapiens) (UniProt Q13164)
Experiment: ERK5 transactivation activators in reporter cells, primary screen, cell-based, HTS (AID 1508626);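 note: luciferase driven by Gal4-ERK5 fusion binding five Gal4 sites before minimal TATA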
Details: HeLa Gal4-ERK5 transactivation, 18 h, at 5 µM, active compounds read high

Sequence of Mitogen-activated protein kinase 7 (Homo sapiens) (Q13164 whole entry, looked up, the tested form may be a part): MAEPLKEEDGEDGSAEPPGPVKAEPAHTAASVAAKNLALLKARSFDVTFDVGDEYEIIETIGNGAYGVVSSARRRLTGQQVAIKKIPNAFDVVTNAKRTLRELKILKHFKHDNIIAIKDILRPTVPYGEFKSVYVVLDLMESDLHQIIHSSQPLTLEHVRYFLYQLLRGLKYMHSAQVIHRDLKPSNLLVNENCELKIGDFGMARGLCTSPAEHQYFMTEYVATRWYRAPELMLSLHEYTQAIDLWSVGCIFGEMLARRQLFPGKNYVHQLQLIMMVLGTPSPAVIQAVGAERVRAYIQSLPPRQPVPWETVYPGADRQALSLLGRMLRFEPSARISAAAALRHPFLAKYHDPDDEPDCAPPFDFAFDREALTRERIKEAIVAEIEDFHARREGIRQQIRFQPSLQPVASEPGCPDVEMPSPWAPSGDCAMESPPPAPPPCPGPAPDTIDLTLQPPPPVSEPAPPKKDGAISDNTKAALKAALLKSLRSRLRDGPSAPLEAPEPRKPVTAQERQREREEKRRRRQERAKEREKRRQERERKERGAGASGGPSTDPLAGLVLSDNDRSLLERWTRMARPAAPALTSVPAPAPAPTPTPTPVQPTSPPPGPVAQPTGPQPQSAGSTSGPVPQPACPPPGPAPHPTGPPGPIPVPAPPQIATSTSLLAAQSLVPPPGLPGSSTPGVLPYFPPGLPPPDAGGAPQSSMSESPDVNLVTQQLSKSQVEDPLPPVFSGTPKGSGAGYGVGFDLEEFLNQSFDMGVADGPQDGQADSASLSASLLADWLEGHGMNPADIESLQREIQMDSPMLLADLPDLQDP

Compound | luciferase signal
COc1ccc(/C=C/C(=O)c2ccc(O)cc2O)cc1OC | 60 AU
CC(=O)OC1C[C@@]2(C)C(CC[C@@H]2C(C)=O)C2CCC3=CC(=O)CC[C@]3(C)C12 (some centres undefined) | 108 AU
COC(=O)Oc1ccccc1C(=O)O | 40 AU
C[C@@]12CCc3occc3[C@H]1CC[C@@]13C[C@@H](CC[C@H]12)[C@@](O)(CO)C3 | 40 AU
CC(C)CCC[C@@H](C)[C@H]1CC[C@H]2[C@@H]3CC[C@H]4C[C@H](O)CC[C@]4(C)[C@H]3CC[C@]12C | 140 AU
Nc1ncnc2c1ncn2[C@H]1C[C@H](O)[C@@H](CO)O1 | 136 AU
COC(=O)C[C@H]1C(C)(C)C(=O)[C@@H]2CC3=C(CC[C@]4(C)C3=CC(=O)O[C@H]4c3ccoc3)[C@@]1(C)C2=O | 24 AU
O=C(O)/C=C/c1ccccc1 | 52 AU
CC(C)CCC[C@@H](C)[C@H]1CC[C@H]2[C@@H]3C(=O)C=C4C[C@@H](O)CC[C@]4(C)[C@H]3CC[C@]12C | 80 AU
O=c1c(O)c(-c2ccc(O)c(O)c2)oc2c(O[C@@H]3O[C@H](CO)[C@@H](O)[C@H](O)[C@H]3O)c(O)cc(O)c12 | 36 AU
CC(=O)O[C@H]1CC[C@]2(C)C3=C(CC[C@H]2C1(C)C)[C@@]1(C)CC[C@@H]([C@H](C)CCC=C(C)C)[C@]1(C)CC3 | 28 AU
CCCCCCCCCCCCCCC(C(=O)O)C(O)(CC(=O)OC)C(=O)O (centres undefined) | 64 AU
C=C[C@](C)(O)CCC=C(C)C | 36 AU
COC(=O)C[C@H]1C(C)(C)C(=O)[C@@H]2CC3=C4CC(=O)O[C@@H](c5ccoc5)[C@]4(C)CC[C@@H]3[C@@]1(C)C2=O | 32 AU
CC(=O)O[C@@](C)(CCC=C(C)C)C1CC=C(C)CC1 (some centres undefined) | 72 AU
CC(=O)O[C@@H]1C=C[C@@]2(C)C(C[C@@H](OC(C)=O)[C@@]3(C)C4=CC(=O)O[C@@H](c5ccoc5)[C@]4(C)CCC23)C1(C)C (some centres undefined) | 20 AU
N[C@@H](C=O)[C@@H](O[C@@H]1O[C@H](C(=O)O)[C@@H](O)[C@H](O)[C@H]1O)[C@@H](O)[C@H](O)CO | 20 AU

Compound | luciferase signal
Oc1ccc2c(c1)OC[C@]1(O)Cc3cc(O)c(O)cc3[C@H]21 | 28 AU
O=c1c(O)c(-c2ccccc2)oc2cccc(O)c12 | 60 AU
CC(=O)Oc1ccc2c(c1)CC[C@@H]1[C@@H]2CC[C@]2(C)[C@@H](OC(C)=O)CC[C@@H]12 | 8 AU
CC(C)c1c(O)ccc2c1CCC1[C@@](C)(CO)CCC[C@]21C (some centres undefined) | 112 AU
CC(C)CCC[C@@H](C)[C@H]1CC[C@H]2[C@@H]3CC=C4CC(=O)CC[C@]4(C)[C@H]3CC[C@]12C | 20 AU
CC[C@H](/C=C/[C@@H](C)[C@H]1CC[C@H]2[C@@H]3CCC4=CC(=O)CC[C@]4(C)[C@H]3CC[C@]12C)C(C)C | 56 AU
CC1(C)CCCC2(C)C3C(O)CC2(C)C(O)C31 (centres undefined) | 64 AU
COc1cc(-c2oc3cc(O)ccc3c(=O)c2O)ccc1O | 92 AU
COc1cc2c(cc1OC)C1Cc3ccc(OC)c(OC)c3CN1CC2 (centres undefined) | 52 AU
CC(C)CCC[C@@H](C)[C@H]1CC[C@H]2[C@@H]3CC(=O)[C@H]4C[C@@H](O)CC[C@]4(C)[C@H]3CC[C@]12C | 216 AU (active)
CC1(C)C[C@@H]2/C(CO)=C\C=C/[C@@](C)(O)CC[C@]21O | 64 AU
CC1(C)CC2C1CC[C@]1(C)CCC3C(C(=O)O)CC(=O)O[C@@]32C1 (some centres undefined) | 56 AU
CC(=O)OCC(=O)[C@H]1CC[C@H]2[C@@H]3CC=C4C[C@@H](O)CC[C@]4(C)[C@H]3CC[C@]12C | 256 AU (active)
CC1(C)O[C@H]2[C@H](O)C[C@](O)(C(N)=O)C[C@H]2O1 | 20 AU
CC1C(=O)OC2CC34C5CC(C(C)(C)C)C36C(OC(=O)C6O)OC4(C(=O)O5)C21O (centres undefined) | 36 AU
CCC(=O)OCC(=O)[C@@]1(OC(=O)CC)[C@H](C)CC2C3C(Cl)CC4=CC(=O)C=C[C@]4(C)C3C(O)C[C@@]21C (some centres undefined) | 108 AU
CC(=O)Oc1cc(C)c2c(c1C=O)Oc1c(c(C)c(OC(C)=O)c3c1C(OC(C)=O)OC3=O)OC2=O (centres undefined) | 172 AU
